# Columns and labels:
# Assay in all cases: DAPPL (digital affinity profiling via proximity ligation, sequencing); 10 mM Tris-HCl pH 7.5, 50 mM NaCl, 1 mM DTT, 4% glycerol, room temperature, 30 min; GST-TFs on glutathione beads, 16-mer random dsDNA library, 0.1% formaldehyde crosslink after washing; high values mean tight binding
# FLI1 = target: T1, FLI1 (Homo sapiens, UniProt Q01543 1-452); conditions: protein: recombinant; tags: N-terminal GST; dsDNA, one strand shown
# T1 sequence: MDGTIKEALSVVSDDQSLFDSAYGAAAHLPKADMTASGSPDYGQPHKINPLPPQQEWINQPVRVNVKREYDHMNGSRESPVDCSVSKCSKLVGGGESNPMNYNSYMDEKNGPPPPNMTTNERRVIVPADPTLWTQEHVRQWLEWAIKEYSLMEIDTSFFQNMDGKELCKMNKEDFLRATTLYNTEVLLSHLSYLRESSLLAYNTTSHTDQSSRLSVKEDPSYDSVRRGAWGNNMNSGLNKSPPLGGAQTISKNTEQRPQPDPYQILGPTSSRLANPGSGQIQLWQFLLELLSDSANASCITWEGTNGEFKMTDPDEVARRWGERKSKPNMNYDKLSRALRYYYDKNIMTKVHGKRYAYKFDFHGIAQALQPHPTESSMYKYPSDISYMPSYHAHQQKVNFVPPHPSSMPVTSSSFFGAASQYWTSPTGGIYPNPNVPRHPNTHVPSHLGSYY
# How it was run: (§1)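 A tag-only sample was pooled with DNA-barcoded human transcription factors that had been expressed in yeast as GST fusions and captured on glutathione beads. The pools were incubated for 30 min at room temperature with 200 nmole of a random double-stranded 16-mer DNA library in Tris/NaCl/DTT/glycerol buffer, then washed, crosslinked with 0.1% formaldehyde, proximity-ligated (BsaI/T4 ligase, 1 h, 37 °C), PCR-amplified and sequenced on an Illumina NextSeq500. Binding signal is each hexamer's read frequency for a factor divided by its frequency for the tag-only sample.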
# ELK1 = target: T2, ELK1 (Homo sapiens, UniProt P19419 1-428); conditions: protein: recombinant; tags: N-terminal GST; dsDNA, one strand shown
# T2 sequence: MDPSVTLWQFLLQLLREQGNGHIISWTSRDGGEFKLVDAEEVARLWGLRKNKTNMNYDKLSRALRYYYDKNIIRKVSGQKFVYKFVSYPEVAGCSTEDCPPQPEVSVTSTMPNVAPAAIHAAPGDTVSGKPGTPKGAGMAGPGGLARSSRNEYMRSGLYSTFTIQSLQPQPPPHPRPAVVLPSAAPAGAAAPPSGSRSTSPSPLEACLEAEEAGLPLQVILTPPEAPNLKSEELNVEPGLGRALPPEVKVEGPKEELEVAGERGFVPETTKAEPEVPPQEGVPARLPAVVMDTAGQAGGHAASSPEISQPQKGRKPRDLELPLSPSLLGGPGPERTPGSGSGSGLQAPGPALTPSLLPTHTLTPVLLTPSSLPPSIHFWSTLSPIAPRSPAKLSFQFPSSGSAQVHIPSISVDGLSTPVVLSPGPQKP
# How it was run: as §1
# GABPA = target: T3, GABPA (Homo sapiens, UniProt Q06546 1-454); conditions: protein: recombinant; tags: N-terminal GST; dsDNA, one strand shown
# T3 sequence: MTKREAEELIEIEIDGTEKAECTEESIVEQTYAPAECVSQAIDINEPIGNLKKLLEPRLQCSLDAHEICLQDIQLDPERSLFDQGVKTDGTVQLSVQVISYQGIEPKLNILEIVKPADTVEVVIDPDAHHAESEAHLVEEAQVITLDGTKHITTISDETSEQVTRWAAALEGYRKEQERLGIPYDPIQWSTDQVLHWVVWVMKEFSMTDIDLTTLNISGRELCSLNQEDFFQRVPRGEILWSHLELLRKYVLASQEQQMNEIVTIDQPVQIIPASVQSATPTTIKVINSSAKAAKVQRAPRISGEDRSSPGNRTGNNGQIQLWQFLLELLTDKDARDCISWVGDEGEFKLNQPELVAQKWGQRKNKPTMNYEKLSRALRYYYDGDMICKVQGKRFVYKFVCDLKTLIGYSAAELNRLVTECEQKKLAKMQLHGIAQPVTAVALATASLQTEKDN
# How it was run: as §1
# ERG = target: T4, ERG (Homo sapiens, UniProt P11308 1-479); conditions: protein: recombinant; tags: N-terminal GST; dsDNA, one strand shown
# T4 sequence: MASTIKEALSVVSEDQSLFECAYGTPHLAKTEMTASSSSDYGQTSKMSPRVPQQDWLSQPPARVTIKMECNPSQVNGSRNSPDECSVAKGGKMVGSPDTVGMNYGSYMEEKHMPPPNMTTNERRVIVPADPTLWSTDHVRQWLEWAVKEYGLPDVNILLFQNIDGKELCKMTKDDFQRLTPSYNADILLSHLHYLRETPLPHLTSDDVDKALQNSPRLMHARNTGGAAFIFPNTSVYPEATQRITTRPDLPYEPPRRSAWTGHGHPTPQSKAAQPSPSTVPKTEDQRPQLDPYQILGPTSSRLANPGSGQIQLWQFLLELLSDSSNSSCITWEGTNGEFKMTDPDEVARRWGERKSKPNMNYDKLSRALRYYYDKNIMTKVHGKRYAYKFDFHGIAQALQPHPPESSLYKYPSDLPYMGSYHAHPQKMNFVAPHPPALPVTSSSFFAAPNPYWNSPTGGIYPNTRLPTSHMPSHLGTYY
# How it was run: as §1
# ELF1 = ELF1 (Homo sapiens, UniProt P32519 1-619); conditions: protein: recombinant; tags: N-terminal GST; dsDNA, one strand shown
# Sequence of ELF1 (P32519 whole entry): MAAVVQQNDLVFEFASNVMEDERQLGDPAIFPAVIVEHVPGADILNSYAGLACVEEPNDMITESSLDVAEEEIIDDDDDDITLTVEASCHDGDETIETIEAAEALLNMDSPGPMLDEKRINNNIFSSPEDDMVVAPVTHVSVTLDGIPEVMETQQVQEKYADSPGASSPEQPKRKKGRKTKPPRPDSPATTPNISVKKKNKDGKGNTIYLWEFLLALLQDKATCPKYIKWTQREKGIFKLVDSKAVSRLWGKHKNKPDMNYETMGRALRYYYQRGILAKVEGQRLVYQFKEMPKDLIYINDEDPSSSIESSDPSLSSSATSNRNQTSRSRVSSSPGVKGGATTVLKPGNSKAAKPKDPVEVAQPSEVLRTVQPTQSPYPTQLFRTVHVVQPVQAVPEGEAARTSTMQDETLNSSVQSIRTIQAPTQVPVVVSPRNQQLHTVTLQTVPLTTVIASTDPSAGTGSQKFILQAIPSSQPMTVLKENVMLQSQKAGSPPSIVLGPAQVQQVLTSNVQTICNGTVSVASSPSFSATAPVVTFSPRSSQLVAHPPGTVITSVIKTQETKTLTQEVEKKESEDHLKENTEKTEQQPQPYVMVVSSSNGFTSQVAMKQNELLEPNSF
# How it was run: as §1
# EHF = target: T5, EHF (Homo sapiens, UniProt Q9NZC4 1-300); conditions: protein: recombinant; tags: N-terminal GST; dsDNA, one strand shown
# T5 sequence: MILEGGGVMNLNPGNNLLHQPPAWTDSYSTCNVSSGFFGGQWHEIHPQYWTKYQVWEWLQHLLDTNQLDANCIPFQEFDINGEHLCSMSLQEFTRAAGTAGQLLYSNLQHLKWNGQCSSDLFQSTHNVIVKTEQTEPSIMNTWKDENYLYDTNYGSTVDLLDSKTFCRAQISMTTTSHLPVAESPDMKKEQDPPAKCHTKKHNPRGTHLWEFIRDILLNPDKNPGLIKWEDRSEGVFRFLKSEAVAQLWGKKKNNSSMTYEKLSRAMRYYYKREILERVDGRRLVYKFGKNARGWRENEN
# How it was run: as §1
# SPI1 = SPI1 (Homo sapiens, UniProt P17947 1-270); conditions: protein: recombinant; tags: N-terminal GST; dsDNA, one strand shown
# How it was run: as §1
# SPIB = SPIB (Homo sapiens, UniProt Q01892 1-262); conditions: protein: recombinant; tags: N-terminal GST; dsDNA, one strand shown
# Sequence of SPIB (Q01892 whole entry): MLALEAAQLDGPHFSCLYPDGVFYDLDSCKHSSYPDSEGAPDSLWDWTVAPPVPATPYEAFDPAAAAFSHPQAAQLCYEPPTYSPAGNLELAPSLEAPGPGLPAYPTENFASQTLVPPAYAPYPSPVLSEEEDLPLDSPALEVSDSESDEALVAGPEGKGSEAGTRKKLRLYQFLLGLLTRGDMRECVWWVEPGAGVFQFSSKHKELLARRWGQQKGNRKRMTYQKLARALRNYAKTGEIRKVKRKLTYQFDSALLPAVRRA
# How it was run: as §1
# ELK3 = target: T6, ELK3 (Homo sapiens, UniProt P41970 1-407); conditions: protein: recombinant; tags: N-terminal GST; dsDNA, one strand shown
# T6 sequence: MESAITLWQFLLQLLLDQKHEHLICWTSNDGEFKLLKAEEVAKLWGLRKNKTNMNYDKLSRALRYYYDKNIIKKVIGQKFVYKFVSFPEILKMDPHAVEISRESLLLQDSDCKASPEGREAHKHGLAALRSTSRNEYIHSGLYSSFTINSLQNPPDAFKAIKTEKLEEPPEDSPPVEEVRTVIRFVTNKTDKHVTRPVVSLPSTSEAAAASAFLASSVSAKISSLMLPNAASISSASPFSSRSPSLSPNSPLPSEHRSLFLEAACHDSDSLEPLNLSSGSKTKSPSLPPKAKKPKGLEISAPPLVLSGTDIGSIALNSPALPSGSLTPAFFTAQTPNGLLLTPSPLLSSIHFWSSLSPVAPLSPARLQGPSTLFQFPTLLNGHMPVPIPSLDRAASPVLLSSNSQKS
# How it was run: as §1
# FEV = target: T7, FEV (Homo sapiens, UniProt Q99581 1-238); conditions: protein: recombinant; tags: N-terminal GST; dsDNA, one strand shown
# T7 sequence: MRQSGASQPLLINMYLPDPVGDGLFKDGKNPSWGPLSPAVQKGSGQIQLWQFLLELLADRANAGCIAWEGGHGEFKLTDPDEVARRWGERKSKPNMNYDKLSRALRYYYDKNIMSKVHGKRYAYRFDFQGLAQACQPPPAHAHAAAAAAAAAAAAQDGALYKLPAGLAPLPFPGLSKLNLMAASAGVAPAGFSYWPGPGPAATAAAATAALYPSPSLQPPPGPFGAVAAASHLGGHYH
# How it was run: as §1
# ETV5 = ETV5 (Homo sapiens, UniProt P41161 1-510); conditions: protein: recombinant; tags: N-terminal GST; dsDNA, one strand shown
# Sequence of ETV5 (P41161 whole entry): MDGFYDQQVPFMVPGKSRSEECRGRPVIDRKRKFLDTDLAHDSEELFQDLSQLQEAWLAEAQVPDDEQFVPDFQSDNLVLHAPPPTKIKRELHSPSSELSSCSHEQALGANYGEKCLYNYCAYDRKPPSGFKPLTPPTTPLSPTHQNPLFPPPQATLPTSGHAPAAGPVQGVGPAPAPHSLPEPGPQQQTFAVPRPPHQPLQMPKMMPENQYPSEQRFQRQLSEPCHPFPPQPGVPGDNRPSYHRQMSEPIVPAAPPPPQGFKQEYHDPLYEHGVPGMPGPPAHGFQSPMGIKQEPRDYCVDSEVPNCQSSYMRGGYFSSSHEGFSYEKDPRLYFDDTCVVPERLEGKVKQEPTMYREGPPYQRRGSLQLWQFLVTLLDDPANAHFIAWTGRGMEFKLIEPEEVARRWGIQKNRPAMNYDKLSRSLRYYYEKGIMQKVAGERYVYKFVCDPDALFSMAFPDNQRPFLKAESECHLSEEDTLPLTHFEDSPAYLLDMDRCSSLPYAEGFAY
# How it was run: as §1
# HSF1 = HSF1 (Homo sapiens, UniProt Q00613 1-529); conditions: protein: recombinant; tags: N-terminal GST; chain copies: 3; dsDNA, one strand shown
# Sequence of HSF1 (Q00613 whole entry): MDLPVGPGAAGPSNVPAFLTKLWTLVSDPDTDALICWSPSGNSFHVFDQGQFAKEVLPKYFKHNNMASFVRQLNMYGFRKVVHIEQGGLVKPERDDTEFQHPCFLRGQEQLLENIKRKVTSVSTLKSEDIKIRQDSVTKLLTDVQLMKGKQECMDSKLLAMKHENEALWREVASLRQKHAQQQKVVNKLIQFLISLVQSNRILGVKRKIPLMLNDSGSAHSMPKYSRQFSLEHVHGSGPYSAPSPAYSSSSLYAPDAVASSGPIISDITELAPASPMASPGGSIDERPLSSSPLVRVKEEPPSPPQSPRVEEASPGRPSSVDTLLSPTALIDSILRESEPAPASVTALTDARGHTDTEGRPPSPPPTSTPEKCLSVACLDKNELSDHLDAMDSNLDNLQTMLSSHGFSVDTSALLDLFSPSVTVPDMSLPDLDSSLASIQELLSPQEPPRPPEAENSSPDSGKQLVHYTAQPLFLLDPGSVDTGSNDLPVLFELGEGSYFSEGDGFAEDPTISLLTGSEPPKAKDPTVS
# How it was run: as §1
# SPIC = target: T8, SPIC (Homo sapiens, UniProt Q8N5J4 1-248); conditions: protein: recombinant; tags: N-terminal GST; dsDNA, one strand shown
# T8 sequence: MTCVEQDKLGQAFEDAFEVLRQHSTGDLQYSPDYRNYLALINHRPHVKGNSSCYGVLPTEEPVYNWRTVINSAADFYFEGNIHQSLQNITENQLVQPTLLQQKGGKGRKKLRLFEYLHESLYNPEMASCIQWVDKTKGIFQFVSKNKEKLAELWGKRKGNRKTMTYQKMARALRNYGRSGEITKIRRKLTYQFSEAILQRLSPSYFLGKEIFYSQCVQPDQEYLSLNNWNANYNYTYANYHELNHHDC
# How it was run: as §1
# ELF4 = ELF4 (Homo sapiens, UniProt Q99607 1-663); conditions: protein: recombinant; tags: N-terminal GST; dsDNA, one strand shown
# Sequence of ELF4 (Q99607 whole entry): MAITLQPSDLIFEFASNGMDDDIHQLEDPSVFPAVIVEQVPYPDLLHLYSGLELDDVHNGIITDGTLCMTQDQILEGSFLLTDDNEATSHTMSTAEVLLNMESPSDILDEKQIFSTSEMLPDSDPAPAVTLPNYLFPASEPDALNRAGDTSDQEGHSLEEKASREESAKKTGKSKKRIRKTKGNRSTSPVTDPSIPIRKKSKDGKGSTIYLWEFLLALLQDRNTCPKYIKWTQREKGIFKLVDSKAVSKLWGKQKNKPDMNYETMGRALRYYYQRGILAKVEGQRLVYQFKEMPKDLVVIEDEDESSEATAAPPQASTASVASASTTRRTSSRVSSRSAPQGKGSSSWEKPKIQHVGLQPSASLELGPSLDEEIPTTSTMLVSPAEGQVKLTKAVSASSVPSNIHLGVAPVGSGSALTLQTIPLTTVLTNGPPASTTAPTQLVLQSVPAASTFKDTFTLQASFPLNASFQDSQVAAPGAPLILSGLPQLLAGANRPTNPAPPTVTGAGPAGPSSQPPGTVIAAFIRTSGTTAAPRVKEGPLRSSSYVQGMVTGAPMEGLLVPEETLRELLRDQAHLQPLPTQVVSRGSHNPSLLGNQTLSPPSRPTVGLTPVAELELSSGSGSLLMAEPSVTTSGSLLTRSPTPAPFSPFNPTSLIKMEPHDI
# How it was run: as §1
# ELK4 = target: T9, ELK4 (Homo sapiens, UniProt P28324-2 1-405); conditions: protein: recombinant; tags: N-terminal GST; dsDNA, one strand shown
# T9 sequence: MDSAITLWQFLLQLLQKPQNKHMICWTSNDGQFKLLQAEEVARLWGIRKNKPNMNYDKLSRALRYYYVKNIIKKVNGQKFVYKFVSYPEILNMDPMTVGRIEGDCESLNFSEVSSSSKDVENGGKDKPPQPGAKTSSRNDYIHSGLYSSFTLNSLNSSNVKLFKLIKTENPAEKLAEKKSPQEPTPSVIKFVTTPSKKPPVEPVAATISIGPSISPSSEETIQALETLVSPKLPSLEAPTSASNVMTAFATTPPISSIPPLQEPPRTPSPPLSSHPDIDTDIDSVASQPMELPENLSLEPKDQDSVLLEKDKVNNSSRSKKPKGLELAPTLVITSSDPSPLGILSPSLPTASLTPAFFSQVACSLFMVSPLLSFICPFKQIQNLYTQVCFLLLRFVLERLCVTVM
# How it was run: as §1
# ETV2 = target: T10, ETV2 (Homo sapiens, UniProt O00321 1-342); conditions: protein: recombinant; tags: N-terminal GST; dsDNA, one strand shown
# T10 sequence: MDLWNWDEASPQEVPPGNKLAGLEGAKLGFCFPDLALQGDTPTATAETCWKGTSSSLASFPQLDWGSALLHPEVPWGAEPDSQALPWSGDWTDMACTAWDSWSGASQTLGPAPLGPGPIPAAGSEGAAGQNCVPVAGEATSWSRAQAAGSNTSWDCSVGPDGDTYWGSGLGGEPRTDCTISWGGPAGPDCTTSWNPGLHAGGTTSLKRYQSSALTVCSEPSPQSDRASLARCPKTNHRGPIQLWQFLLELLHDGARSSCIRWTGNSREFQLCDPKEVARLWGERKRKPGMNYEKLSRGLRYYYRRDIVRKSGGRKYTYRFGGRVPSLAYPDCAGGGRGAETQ
# How it was run: as §1
# ELF3 = target: T11, ELF3 (Homo sapiens, UniProt P78545 1-371); conditions: protein: recombinant; tags: N-terminal GST; dsDNA, one strand shown
# T11 sequence: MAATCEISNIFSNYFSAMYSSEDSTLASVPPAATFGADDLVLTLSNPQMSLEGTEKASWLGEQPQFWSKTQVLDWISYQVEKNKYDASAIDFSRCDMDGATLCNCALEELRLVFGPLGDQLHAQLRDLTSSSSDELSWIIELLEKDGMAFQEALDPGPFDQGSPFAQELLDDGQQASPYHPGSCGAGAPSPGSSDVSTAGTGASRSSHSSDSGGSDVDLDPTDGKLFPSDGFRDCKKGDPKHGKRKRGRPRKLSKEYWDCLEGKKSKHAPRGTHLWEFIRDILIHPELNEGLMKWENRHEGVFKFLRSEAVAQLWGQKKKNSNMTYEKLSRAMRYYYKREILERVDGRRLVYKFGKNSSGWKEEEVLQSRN
# How it was run: as §1
# CRX = CRX (Homo sapiens, UniProt O43186 1-299); conditions: protein: recombinant; tags: N-terminal GST; dsDNA, one strand shown
# Sequence of CRX (O43186 whole entry): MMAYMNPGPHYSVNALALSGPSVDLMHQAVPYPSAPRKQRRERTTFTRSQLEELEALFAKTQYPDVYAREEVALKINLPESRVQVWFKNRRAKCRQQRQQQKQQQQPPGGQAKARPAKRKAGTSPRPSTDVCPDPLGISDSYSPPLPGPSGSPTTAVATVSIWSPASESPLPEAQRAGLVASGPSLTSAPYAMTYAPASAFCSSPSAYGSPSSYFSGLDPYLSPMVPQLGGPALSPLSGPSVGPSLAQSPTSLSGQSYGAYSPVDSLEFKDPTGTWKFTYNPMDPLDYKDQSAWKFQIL
# How it was run: as §1
# ETV1 = ETV1 (Homo sapiens, UniProt P50549 1-477); conditions: protein: recombinant; tags: N-terminal GST; dsDNA, one strand shown
# Sequence of ETV1 (P50549 whole entry): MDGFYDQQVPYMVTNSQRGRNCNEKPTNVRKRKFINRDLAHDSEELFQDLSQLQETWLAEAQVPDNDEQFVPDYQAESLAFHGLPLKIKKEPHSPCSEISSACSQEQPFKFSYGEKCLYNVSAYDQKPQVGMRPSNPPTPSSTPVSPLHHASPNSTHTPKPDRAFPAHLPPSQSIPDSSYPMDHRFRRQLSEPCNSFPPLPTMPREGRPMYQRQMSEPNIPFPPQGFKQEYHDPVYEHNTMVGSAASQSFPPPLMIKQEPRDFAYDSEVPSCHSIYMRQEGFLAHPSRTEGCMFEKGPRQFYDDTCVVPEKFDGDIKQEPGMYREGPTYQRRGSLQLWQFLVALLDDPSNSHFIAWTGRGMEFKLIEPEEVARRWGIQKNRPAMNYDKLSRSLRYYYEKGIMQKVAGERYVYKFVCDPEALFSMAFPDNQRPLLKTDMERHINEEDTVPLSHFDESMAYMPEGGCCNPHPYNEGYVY
# How it was run: as §1
sequence,measurement,setting,value
CATCTG,binding signal,FLI1,"1.24 fold enrichment (6-mer frequency, TF over GST control)"
same,binding signal,ELK1,"1.23 fold enrichment (6-mer frequency, TF over GST control)"
same,binding signal,GABPA,"1.37 fold enrichment (6-mer frequency, TF over GST control)"
same,binding signal,ERG,"1.16 fold enrichment (6-mer frequency, TF over GST control)"
same,binding signal,ELF1,"1.33 fold enrichment (6-mer frequency, TF over GST control)"
same,binding signal,EHF,"1.31 fold enrichment (6-mer frequency, TF over GST control)"
same,binding signal,SPI1,"1.08 fold enrichment (6-mer frequency, TF over GST control)"
same,binding signal,SPIB,"1.28 fold enrichment (6-mer frequency, TF over GST control)"
same,binding signal,ELK3,"1.25 fold enrichment (6-mer frequency, TF over GST control)"
same,binding signal,FEV,"1.33 fold enrichment (6-mer frequency, TF over GST control)"
same,binding signal,ETV5,"1.2 fold enrichment (6-mer frequency, TF over GST control)"
same,binding signal,HSF1,"1.25 fold enrichment (6-mer frequency, TF over GST control)"
same,binding signal,SPIC,"1.28 fold enrichment (6-mer frequency, TF over GST control)"
same,binding signal,ELF4,"1.25 fold enrichment (6-mer frequency, TF over GST control)"
same,binding signal,ELK4,"1.39 fold enrichment (6-mer frequency, TF over GST control)"
same,binding signal,ETV2,"1.16 fold enrichment (6-mer frequency, TF over GST control)"
same,binding signal,ELF3,"1.37 fold enrichment (6-mer frequency, TF over GST control)"
same,binding signal,CRX,"1.15 fold enrichment (6-mer frequency, TF over GST control)"
same,binding signal,ETV1,"1.31 fold enrichment (6-mer frequency, TF over GST control)"

# From paper PMC7862700, “An all-to-all approach to the identification of sequence-specific readers for epigenetic DNA modifications on cytosine”
